Assays:
Assay in all cases: log2 ratio of Biotin-Ahx-Ub-VS probe labelling (fragment/DMSO); higher = less target engagement (more negative = stronger competition), active = hit call of the paper (q ≤ 0.05, log2 ratio ≤ -1)
Settings in all cases: compound concentration: 200 uM; treatment time: 3 h
USP34 = USP34 (UniProt Q70CQ2)
Method in brief: (§1)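 HEK293T lysate (495 µg per sample, in Tris/CHAPS/IGEPAL buffer with protease inhibitors) was exposed in triplicate for 3 h to fragment at 200 µM or to vehicle, then to Biotin-Ahx-Ub-VS at 0.5 µM final for 1 h. Labelled DUBs were enriched on NeutrAvidin, digested with LysC and trypsin, and analysed by diaPASEF LC-MS/MS. Spectronaut label-free quantities were normalised to the global median, and values are average log2 ratios of fragment over vehicle from an unpaired t-test. Only proteins with ≥2 unique peptides were used.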

USP36 = target: T1, USP36 (UniProt Q9P275)
T1 sequence (whole entry): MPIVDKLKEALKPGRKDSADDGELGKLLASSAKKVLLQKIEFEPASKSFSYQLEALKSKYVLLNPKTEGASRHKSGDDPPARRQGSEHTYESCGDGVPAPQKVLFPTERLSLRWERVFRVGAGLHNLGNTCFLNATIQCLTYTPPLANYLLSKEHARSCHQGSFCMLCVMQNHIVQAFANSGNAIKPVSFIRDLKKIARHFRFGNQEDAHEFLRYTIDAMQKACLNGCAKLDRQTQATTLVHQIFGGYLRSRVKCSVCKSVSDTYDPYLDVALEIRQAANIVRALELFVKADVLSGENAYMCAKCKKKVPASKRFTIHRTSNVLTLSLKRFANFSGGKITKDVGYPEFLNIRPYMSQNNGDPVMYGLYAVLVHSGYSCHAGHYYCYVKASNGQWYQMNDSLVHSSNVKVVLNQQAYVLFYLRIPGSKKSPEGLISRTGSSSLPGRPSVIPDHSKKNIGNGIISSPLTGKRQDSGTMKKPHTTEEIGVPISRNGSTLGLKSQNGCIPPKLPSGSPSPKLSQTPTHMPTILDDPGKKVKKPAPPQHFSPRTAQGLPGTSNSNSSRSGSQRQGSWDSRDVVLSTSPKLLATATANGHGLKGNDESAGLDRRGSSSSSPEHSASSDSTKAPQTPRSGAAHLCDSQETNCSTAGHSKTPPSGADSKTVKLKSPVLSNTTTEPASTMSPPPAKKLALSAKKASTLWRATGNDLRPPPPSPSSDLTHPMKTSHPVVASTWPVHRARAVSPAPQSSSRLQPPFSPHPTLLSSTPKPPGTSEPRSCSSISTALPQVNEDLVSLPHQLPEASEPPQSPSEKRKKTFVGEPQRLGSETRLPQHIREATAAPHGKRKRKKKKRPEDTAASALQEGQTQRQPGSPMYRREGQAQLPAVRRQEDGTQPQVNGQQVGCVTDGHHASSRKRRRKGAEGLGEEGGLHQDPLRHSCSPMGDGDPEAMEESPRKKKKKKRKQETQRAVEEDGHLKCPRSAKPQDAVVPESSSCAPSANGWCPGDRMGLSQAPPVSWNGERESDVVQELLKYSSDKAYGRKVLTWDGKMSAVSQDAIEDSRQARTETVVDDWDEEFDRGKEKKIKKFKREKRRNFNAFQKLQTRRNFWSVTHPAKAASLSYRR
Method in brief: as §1

USP38 = target: T2, USP38 (UniProt Q8NB14)
T2 sequence (whole entry): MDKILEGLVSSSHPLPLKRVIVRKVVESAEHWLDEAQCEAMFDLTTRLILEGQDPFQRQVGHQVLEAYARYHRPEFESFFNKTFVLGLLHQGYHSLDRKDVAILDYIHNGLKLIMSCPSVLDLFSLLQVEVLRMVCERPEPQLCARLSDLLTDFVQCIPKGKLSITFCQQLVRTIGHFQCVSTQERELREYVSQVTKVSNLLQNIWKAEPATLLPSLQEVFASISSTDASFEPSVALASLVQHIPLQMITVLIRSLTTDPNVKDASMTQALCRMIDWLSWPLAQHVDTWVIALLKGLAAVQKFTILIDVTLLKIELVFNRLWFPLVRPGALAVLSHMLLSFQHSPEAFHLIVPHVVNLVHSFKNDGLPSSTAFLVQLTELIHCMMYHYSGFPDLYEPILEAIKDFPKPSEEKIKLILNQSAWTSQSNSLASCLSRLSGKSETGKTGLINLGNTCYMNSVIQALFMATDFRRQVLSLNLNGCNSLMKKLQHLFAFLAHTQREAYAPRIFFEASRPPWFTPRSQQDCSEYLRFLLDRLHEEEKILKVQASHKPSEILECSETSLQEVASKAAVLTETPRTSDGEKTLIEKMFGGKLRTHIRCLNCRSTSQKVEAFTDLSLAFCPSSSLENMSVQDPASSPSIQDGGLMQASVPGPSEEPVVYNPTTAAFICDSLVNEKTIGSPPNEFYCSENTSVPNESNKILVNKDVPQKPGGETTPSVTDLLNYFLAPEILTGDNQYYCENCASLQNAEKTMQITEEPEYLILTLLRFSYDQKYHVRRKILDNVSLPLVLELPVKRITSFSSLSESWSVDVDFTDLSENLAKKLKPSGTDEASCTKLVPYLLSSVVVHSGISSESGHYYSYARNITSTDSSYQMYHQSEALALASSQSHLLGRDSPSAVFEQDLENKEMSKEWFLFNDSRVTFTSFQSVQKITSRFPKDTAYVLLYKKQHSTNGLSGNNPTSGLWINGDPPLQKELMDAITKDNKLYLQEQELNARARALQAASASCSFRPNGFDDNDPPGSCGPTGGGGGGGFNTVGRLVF
Method in brief: as §1

USP39 = target: T3, USP39 (UniProt Q53GS9)
T3 sequence (whole entry): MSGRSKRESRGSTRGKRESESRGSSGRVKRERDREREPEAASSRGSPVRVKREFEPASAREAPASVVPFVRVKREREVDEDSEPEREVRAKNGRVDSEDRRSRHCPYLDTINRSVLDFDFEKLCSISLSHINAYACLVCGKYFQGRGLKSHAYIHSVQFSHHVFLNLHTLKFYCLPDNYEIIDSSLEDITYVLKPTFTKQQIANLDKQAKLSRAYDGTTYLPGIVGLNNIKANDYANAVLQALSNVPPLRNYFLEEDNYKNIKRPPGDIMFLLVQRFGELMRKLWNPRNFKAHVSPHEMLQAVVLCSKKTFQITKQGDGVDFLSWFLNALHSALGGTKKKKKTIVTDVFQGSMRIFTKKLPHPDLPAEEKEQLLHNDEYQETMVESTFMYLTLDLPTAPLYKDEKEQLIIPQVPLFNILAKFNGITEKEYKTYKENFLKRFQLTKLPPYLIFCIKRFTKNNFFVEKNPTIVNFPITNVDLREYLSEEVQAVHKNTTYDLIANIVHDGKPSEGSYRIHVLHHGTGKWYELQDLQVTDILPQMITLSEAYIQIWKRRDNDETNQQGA
Method in brief: as §1

USP4 = target: T4, USP4 (UniProt Q13107)
T4 sequence (whole entry): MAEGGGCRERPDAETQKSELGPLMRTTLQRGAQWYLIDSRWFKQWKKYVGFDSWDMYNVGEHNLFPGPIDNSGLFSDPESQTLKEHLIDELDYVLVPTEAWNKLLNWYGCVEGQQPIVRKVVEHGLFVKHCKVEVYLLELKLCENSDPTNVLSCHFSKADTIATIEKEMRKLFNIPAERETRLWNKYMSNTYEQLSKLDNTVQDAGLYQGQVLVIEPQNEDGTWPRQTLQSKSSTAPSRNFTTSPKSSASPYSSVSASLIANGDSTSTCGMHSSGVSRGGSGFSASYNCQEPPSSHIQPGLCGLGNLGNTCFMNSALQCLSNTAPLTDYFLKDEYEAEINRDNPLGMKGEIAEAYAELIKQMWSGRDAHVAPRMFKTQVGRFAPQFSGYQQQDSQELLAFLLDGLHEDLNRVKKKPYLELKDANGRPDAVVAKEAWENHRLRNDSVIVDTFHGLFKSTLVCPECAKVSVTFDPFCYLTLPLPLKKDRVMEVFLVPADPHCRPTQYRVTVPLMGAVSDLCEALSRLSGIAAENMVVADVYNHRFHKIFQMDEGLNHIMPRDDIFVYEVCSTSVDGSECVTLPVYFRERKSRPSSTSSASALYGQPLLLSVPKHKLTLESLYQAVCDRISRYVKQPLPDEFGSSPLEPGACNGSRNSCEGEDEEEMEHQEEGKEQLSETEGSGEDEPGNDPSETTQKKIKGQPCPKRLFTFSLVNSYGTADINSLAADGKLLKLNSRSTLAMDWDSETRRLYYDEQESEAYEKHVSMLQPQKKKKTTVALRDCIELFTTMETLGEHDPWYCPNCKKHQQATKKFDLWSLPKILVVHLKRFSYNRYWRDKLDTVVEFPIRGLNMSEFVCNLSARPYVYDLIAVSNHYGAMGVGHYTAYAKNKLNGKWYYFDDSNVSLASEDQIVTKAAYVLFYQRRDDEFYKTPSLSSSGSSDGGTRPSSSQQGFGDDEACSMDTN
Method in brief: as §1

Measured: log2 ratio of Biotin-Ahx-Ub-VS probe labelling

Chain of USP34 (Q70CQ2 whole entry, the tested form may be a part): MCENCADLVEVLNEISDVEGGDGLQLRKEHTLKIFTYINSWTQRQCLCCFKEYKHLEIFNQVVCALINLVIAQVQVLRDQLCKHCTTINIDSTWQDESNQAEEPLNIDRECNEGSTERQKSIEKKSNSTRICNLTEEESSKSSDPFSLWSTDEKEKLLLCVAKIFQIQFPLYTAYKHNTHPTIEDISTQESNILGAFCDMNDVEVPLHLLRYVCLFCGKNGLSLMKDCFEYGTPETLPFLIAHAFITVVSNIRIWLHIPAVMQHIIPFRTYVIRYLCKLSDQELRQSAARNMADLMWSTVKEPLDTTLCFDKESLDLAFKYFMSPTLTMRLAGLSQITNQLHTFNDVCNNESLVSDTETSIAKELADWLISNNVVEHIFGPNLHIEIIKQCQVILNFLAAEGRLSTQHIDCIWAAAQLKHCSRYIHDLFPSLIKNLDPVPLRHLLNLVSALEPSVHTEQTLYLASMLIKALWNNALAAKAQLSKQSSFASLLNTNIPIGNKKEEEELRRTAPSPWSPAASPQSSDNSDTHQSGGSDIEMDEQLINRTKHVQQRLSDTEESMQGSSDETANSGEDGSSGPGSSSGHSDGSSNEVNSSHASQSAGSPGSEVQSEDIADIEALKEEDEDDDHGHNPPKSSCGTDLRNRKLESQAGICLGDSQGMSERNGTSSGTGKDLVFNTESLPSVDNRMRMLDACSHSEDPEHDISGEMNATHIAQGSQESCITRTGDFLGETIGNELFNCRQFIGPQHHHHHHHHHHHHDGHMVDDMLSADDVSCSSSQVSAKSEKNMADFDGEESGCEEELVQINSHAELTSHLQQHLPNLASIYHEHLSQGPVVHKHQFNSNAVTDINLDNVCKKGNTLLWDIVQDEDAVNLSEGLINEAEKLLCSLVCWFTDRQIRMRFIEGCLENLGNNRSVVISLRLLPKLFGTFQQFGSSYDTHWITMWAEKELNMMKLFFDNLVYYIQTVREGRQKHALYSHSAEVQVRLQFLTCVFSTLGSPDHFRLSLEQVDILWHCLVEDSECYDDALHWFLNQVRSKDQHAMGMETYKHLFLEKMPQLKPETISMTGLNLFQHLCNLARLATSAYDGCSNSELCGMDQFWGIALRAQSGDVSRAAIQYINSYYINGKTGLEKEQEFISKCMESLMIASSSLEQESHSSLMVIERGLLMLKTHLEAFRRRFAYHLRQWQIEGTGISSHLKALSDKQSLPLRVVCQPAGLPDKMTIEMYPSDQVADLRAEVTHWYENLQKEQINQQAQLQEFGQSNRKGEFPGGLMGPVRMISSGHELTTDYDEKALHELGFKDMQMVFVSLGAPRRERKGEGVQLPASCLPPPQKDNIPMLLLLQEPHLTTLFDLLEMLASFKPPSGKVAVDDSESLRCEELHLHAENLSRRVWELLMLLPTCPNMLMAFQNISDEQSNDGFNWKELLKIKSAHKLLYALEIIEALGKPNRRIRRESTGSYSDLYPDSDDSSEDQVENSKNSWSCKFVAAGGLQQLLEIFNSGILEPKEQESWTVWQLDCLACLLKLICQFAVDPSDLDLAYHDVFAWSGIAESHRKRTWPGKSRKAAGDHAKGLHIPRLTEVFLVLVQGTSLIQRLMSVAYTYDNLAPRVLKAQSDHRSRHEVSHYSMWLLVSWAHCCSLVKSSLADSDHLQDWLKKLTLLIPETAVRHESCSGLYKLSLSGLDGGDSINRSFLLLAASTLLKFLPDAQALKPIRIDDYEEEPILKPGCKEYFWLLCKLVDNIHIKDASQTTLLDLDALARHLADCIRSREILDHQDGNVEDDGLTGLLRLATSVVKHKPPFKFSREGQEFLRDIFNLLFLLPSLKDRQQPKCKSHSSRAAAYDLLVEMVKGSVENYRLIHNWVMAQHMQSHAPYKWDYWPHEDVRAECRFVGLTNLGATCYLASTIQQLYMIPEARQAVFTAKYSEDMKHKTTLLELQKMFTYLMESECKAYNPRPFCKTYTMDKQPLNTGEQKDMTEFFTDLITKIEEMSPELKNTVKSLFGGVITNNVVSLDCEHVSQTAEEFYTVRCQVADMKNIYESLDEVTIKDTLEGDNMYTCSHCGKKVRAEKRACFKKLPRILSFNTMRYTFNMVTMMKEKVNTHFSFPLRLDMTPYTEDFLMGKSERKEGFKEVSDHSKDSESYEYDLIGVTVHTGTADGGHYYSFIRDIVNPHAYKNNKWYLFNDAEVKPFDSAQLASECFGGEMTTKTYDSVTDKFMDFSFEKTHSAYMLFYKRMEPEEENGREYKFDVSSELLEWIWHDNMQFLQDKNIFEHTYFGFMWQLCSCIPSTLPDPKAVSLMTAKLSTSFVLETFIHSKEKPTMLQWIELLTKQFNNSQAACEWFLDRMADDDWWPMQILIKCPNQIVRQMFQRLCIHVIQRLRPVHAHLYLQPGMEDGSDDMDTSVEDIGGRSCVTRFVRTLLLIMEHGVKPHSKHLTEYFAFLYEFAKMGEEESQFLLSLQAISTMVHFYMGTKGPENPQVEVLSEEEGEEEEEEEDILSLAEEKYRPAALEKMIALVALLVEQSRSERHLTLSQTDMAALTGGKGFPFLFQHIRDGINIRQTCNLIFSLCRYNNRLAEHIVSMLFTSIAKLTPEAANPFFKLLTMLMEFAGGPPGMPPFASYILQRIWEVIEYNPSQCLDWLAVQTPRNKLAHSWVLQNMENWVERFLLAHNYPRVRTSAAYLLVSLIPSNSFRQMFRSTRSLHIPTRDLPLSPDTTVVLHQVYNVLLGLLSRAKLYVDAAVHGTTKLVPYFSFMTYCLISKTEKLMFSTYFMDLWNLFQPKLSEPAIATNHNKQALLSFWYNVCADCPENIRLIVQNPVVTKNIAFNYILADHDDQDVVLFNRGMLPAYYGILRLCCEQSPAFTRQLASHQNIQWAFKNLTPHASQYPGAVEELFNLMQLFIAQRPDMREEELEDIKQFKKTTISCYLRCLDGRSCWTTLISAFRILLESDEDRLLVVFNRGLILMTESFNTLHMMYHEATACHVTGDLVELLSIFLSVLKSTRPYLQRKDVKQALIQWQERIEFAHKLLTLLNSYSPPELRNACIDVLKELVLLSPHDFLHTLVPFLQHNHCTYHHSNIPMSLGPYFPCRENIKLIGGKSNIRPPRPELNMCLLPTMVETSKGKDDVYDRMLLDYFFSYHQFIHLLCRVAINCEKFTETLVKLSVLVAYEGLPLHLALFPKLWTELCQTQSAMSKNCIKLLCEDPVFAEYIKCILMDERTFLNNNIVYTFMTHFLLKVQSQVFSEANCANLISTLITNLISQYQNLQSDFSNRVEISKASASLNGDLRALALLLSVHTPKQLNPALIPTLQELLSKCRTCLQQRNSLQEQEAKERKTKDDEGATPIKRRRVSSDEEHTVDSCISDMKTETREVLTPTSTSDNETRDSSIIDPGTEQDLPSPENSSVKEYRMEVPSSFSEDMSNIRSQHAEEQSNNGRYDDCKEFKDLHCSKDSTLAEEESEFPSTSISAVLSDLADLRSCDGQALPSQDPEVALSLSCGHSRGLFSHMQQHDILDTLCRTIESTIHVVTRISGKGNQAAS

CS(=O)(=O)N1CCCN(C(=O)CCl)CC1
inactive: USP34 -0.016 | USP36 -0.255 | USP38 -0.0208 | USP39 0.0871 | USP4 -0.0865

— the supplement of paper PMC11732987, “Enantioselective OTUD7B fragment discovery through chemoproteomics screening and high-throughput optimisation” (Communications Chemistry, 2025)
